# Screening results as filed in PubChem.
# TDP1 cell CPT: DT40-hTDP1 cell growth loss with CPT. chicken DT40 Tdp1-/-;hTDP1 cells + 20 nM CPT, ATP luminescence, 48 h. Potency, µM (top dose mostly 46.2 µM), inactives show top-dose activity change, negative = growth inhibition, actives largely listed as inhibitors. AID 686979. actives 12% (n = 420,000); note: nearly all actives have a fitted effect of over 55% in size
#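 Chicken DT40 Tdp1-/- cells complemented with human TDP1, 400 cells/well, exposed to compounds plus 20 nM camptothecin for at least 48 h at 37 C; viability read as ATP content by CellTiter-Glo luminescence.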
# RORgamma inh: blocks mouse ROR gamma transcriptional activity; P51450; actives 5.4% (n = 310,000); Potency, µM (series often up to 53.6 µM), for inactives: at the top dose activity change, negative = inhibition, most hits filed as inhibitors; AID 2551; Drosophila S2 Gal4-RORgamma UAS-luciferase reporter, 20 h; note: nearly all actives have a fitted effect of over 60% in size
# Target sequence (P51450 whole entry, looked up, the tested form may be a part): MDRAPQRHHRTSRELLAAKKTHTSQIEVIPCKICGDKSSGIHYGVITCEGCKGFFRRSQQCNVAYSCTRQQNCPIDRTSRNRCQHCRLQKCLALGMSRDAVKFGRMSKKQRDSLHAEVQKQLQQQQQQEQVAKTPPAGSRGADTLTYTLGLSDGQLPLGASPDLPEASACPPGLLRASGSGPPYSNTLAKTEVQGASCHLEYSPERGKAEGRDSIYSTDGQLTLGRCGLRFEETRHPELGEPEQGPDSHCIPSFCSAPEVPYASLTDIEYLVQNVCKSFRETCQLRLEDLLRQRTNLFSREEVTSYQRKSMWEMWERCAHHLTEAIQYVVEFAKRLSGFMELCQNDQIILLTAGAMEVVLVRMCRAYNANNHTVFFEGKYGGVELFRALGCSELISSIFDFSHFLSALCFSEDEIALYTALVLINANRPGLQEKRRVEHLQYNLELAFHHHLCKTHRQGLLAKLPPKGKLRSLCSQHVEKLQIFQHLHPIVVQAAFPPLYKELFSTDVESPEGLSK
#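 Schneider cells (Drosophila), stable Gal4 DBD–ROR gamma + UAS-luc; 1 hr cmpd preincubation; Cu2+ induction 700 uM final; 20 hr ambient; luminescence.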
# Gal4-VP16 FLuc: Gal4-VP16 reporter inhibition counter-screen; AID 2546; Drosophila S2 Gal4-VP16 UAS-luciferase, luminescence, 20 h; actives 3.5% (n = 310,000); Potency, µM (top dose mostly 53.6 µM), without a hit: top-dose activity, negative = inhibition, hits mostly inhibitors;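 note: Gal4-VP16 expression switched on by copper sulfate through the metallothionein promoter; nearly all actives have a fitted effect of over 50% in size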
# DT40 TDP1 no CPT: qHTS for Inhibitors of human tyrosyl-DNA phosphodiesterase 1 (TDP1): qHTS in cells in absence of CPT; DT40 Tdp1-/- hTDP1 cells, no CPT, ATP luminescence, 48 h; actives 15% (n = 420,000); Potency, µM (highest dose often 46.2 µM), for the others: top-dose activity change, negative = growth inhibition, actives largely listed as inhibitors; AID 686978, 2013; note: nearly all actives have a fitted effect of over 55% in size
#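 Readout: luminescence from CellTiter-Glo after 30 min in the dark at RT. Cells: DT40 Tdp1-/- with stable hTDP1, 400/well. Exposure: compounds alone, ≥48 hr, 37 °C.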
# TDP1 block: TDP1 (human) enzyme inhibition; Q9NUW8; recombinant TDP1, AlphaScreen DNA substrate cleavage; Potency, µM (highest dose often 130 µM), for the others: at the highest dose activity change, negative = inhibition, most hits filed as inhibitors; actives 0.28% (n = 350,000); note: nearly all actives have a fitted effect of over 40% in size
#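 Recombinant human Tdp1 (E. coli-expressed, 1 nM final) preincubated with compounds 15 min at room temperature, then 5'-biotin/3'-phosphotyrosine-FITC DNA substrate (15 nM final) added for 5 min. AlphaScreen beads (10 ug/ml final) added 10 min; cleavage lowers signal.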
# Starred values were filed as active, the others as inactive; u = inconclusive; x = not tested or not shown; [ ] = dose if it differs, or a comment. Hits are enriched below; roughly 19% of the tested compounds scored in any of these assays. Calls come from the whole dose curve; as a rule, active = well fitted curve in the direction sought with a large enough effect; inconclusive = small, poorly fitted or top-dose-only effect, or another doubt; inactive = no such curve, though single readings can be large; an effect the other way counts as inactive or inconclusive. % is set by controls: 0 for no effect and ±100 for the full control effect; potency is the fitted concentration of half-maximal effect.
SMILES,TDP1 cell CPT,RORgamma inh,Gal4-VP16 FLuc,DT40 TDP1 no CPT,TDP1 block
N#Cc1ccccc1-c1ccc2ncnc(NCc3ccccc3)c2c1,u,10%,-7%,u,x
COc1ccc2nc(NC(=O)c3cc(S(=O)(=O)N4CCOCC4)ccc3C)sc2c1,u,31%,7%,18µM*,0%
COc1ccc(OCC(=O)O/N=C(\N)c2ccc(OC)c(OC)c2)cc1,u,30%,5%,-30%,-9%
CC1CCc2c(sc3nnn(CC(=O)Nc4c(C(C)C)cccc4C(C)C)c(=O)c23)C1 (stereo not given),u,x,x,15µM*,2%
Cc1cc(OCc2cc(C(=O)N(C)C3CCOC3)no2)cc(C)c1Cl (stereo not given),16µM*,29%,3%,16µM*,1%
COc1cc(Nc2ncnc3onc(-c4ccc(Cl)cc4)c23)cc(OC)c1,u,x,x,21µM*,1%
CCCC[n+]1c(C)ccc2ccccc21,u,x,x,16µM*,x
O=C(NCCc1nc(-c2ccccc2)no1)c1ccccc1,-10%,x,x,-4%,x
Cc1ccc(NC(=O)CN(C)C(=O)c2cn(Cc3ccccc3)nc2-c2cccnc2)cc1,-14%,x,x,u,1%
COc1ccc(CCNC2CC(=O)N(CCc3ccccc3)C2=O)cc1OC (stereo not given),0%,27%,3%,-17%,-4%
CCCc1nnc(SCCSc2nnc(CCC)n2N)n1N,u,10%,-6%,-18%,-2%
Cc1cccc(NC(=O)c2ccc(Cl)c(S(=O)(=O)N3CCCC3)c2)n1,-12%,-8%,2%,u,3%
O=c1c2c(C(F)(F)F)cc(C(F)(F)F)nc2[nH]n1-c1ccccc1,14µM*,25%,-4%,u,9%
O=C(CNc1cccc(Br)c1)Nc1ccc(S(=O)(=O)N2CCCCC2)cc1,21µM*,x,x,u,x
CC[C@@H](NCCCn1ccc(NC(=O)OCc2ccccc2)nc1=O)c1ccccc1,u,x,x,16µM*,x
C[C@H](NC(=O)c1nc[nH]c1C(=O)N[C@H](C)c1ccccc1)C(=O)OC(C)(C)C,15µM*,u,u,u,5%
CCNC(=O)C1(C)CCN(Cc2cccc(Oc3ccccc3)c2)C1 (stereo not given),u,x,x,16µM*,x
O=C(Nc1nnc(CCc2ccccc2)s1)c1cccc(F)c1,-3%,18µM*,-17%,-15%,0%
CCOc1ccc(NC(=O)NC2CCOC(C)(C)C2)cc1 (stereo not given),10%,15%,-3%,-2%,3%
N#C/C(=C\c1cn(CCOc2ccccc2)c2ccccc12)C(=O)NCC1CCCO1 (stereo not given),u,40%,-13%,u,9%
CC1=C(c2ccc(C)cc2)S(=O)(=O)NC1=NCc1ccccc1Cl,23µM*,x,x,21µM*,0%
O=C(NCc1ccco1)c1ccc2c(c1)N(Cc1cccc(Cl)c1)C(=O)c1ccccc1S2=O (stereo not given),u,x,x,u,1%
COc1ccc(C2c3ccc4ccccc4c3Oc3ncn(CCN(C)C)c(=N)c32)cc1 (stereo not given),u,32µM*,u,21µM*,x
COc1ccc2c(c1)OC/C(=C/c1ccc(OC)c(OC)c1)C2=O,u,u,u,u,7%
Cc1ccc(C(C(=O)NC2CCCCC2)N(C(=O)Cc2c[nH]c3ccccc23)c2ccccc2)o1 (stereo not given),u,-4%,-14%,u,10%
SMILES,TDP1 cell CPT,RORgamma inh,Gal4-VP16 FLuc,DT40 TDP1 no CPT,TDP1 block
CCN1CCN(c2ccc(NC(=O)c3cc(S(=O)(=O)N4CCCC4)ccc3Cl)cc2)CC1,u,x,x,26µM*,4%
COc1ccc(Cc2nc3ccc(C(=O)N(C)Cc4nccs4)cc3o2)cc1OC,10µM*,-5%,u,u,1%
CCOC(=O)N1CCN(C(=O)CSCc2ccccc2)CC1,u,u,1%,-15%,3%
CN1CCN(S(=O)(=O)c2ccc(NC(=S)NC(=O)C3CCCC3)cc2)CC1,-1%,u,10%,-22%,5%
Cc1cc(NC(=O)CSc2nnnn2-c2ccc(C(C)C)cc2)no1,u,12%,-6%,u,0%
N=c1ccn(Cc2ccc(Cl)cc2Cl)cc1,3.7µM*,23%,-24%,5.2µM*,10%
COc1ccc(S(=O)(=O)N(C)c2ccc(C(=O)N3CCCCC3)cc2)cc1OC,7.3µM*,u,u,21µM*,x
Cn1c(=O)c2c(ncn2CC(=O)Nc2cccc(Cl)c2Cl)n(C)c1=O,u,x,x,u,3%[12.3 µM]
CC(C)(C)OC(=O)NCCCC[C@H](NC(=O)c1[nH]cnc1C(=O)N[C@@H](Cc1ccccc1)C(=O)OCc1ccccc1)C(=O)OC(C)(C)C,u,x,x,u,1%
S=C1Nc2ccccc2Sc2ccc(Cl)cc21,u,1.8µM*,2.8µM*,u,0%
O=C(O)c1ccc(CNCc2cc(Cl)ccc2O)cc1,-13%,x,x,-1%,2%
CCCCOc1ccc(S(=O)(=O)Nc2ccc(-c3ccc(N4CCCCCC4)nn3)cc2)cc1,13µM*,x,x,u,5%
CC1CCCN(C(=O)c2cccc(S(=O)(=O)Nc3cc(C(F)(F)F)ccc3Cl)c2)C1 (stereo not given),0%,u,-25%,u,3%
COC(=O)N=Nc1c(O)[nH]c2ccc(Br)cc12,-9%,3%,-5%,u,6%
FC(F)(F)c1cccc(OCCN2CCN(Cc3ccccc3)CC2)c1,21µM*,-16%,-2%,u,3%
CCCC(=O)c1ccc(N2CCCCCC2)c(F)c1,u,u,6%,23µM*,2%
Cc1c(C(=O)Nc2ccc(F)c(Cl)c2)oc2ccc(S(=O)(=O)N(C)C3CCCCC3)cc12,23µM*,x,x,15µM*,0%
CC1(C)CCN2CCC(C)(C)c3c(O)ccc1c32,3.3µM*,u,u,3.7µM*,10%
CCOC(=O)COc1ccc(Br)cc1/C=C\c1[nH]c(=O)[nH]c(=O)c1[N+](=O)[O-],23µM*,8%,-7%,23µM*,-1%
COc1cc2nc(N(C)C)nc(N)c2cc1OC,u,-33%,-29%,26µM*,-5%
CC(=O)Nc1ccc(-c2ccnc3c2CC(C)(C(=O)Nc2cccc(C(F)(F)F)c2)O3)cc1 (stereo not given),15µM*,x,x,u,x
Oc1ccc(Cl)cc1C=Nc1ccc(Br)cc1,-5%,-10%,-6%,-29%,5%
CC1=C(c2ccc(F)cc2)S(=O)(=O)NC1=NCc1ccccc1Cl,-23%,x,x,-30%,3%
COc1cccc(C(O)c2nc3ccccc3n2C(C)C)c1OC (stereo not given),-5%,-13%,u,-12%,x
CN(C)S(=O)(=O)c1ccc(S(=O)(=O)N2CCCC(C(=O)NC3CC3)C2)cc1 (stereo not given),-29%,26%,0%,u,u
